Measurements published in PubChem BioAssay (Tox21).
Results filed as inconclusive are left out. The source made the active and inactive calls. Unless noted, calls follow the shape of the dose curve; as a rule, active = well fitted curve in the direction sought with a large enough effect in the repeat runs; inconclusive = weak or mixed curves; inactive = no such curve, though single readings can be large; an effect the other way counts as inactive or inconclusive.

Assays:
[1] = A CellTox Green Cytotoxicity Assay to monitor cytotoxicity in HEK293 cells - 32 hour (AID 1224881); also: nearly all actives have a fitted effect of over 40% in size
Summary of the method: (§1)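 Homogeneous no-lysis format: HEK293 cell suspension mixed with CellTox Green reagent, seeded, incubated 5 h at 37 C/5% CO2, then dosed by pintool with compound in DMSO.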

[2] = A CellTox Green Cytotoxicity Assay to monitor cytotoxicity in HepG2 cells - 32 hour (AID 1224883); also: nearly all actives have a fitted effect of over 50% in size
Summary of the method: (§2)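 Fluorescent DNA-binding dye, 600 HepG2 cells/well, 5 h preincubation then compound in DMSO; same plates read at 0–40 h, 37 C.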

[3] = A CellTox Green Cytotoxicity Assay to monitor cytotoxicity in HEK293 cells - 8 hour (AID 1224884); also: nearly all actives have a fitted effect of over 35% in size
Summary of the method: as §1

[4] = qHTS RealTime-Glo MT Cell Viability Assay in HepG2 cells - 16 hour (AID 1224885); also: nearly all actives have a fitted effect of over 50% in size
Summary of the method: (§3)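 Tox21 10K library screened in qHTS format on HepG2 cells carrying RealTime-Glo reagents. Compounds were added after a 5 h preincubation, and the luminescent signal from continuous culture was measured repeatedly during 40 h treatment.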

[5] = qHTS RealTime-Glo MT Cell Viability Assay in HEK293 cells - 24 hour (AID 1224886); also: nearly all actives have a fitted effect of over 50% in size; also: potency is read from the fitted curve at half-maximal effect; as to activity change, negative = cytotoxicity: top concentration of the series differs between compounds
Summary of the method: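 Luminescence generated by NanoLuc from substrate produced by living HEK293 cells served as the viability signal. Each value reflects the reading at its stated time point during continuous 40 h compound exposure at 37 C.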

[6] = qHTS RealTime-Glo MT Cell Viability Assay in HEK293 cells - 8 hour (AID 1224887); also: nearly all actives have a fitted effect of over 50% in size; also: potency is read from the fitted curve at half-maximal effect; as to activity change, negative = cytotoxicity: top concentration of the series differs between compounds
Summary of the method: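 Measured as luminescence from the same continuously cultured HEK293 wells at successive time points (0, 8, 16, 24, 32, 40 h) after compound addition. Reagent present from seeding; dosing at 5 h; incubation 37 C.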

[7] = A CellTox Green Cytotoxicity Assay to monitor cytotoxicity in HEK293 cells - 16 hour (AID 1224888); also: nearly all actives have a fitted effect of over 35% in size
Summary of the method: as §1

[8] = qHTS RealTime-Glo MT Cell Viability Assay in HepG2 cells - 0 hour (AID 1224889); also: nearly all actives have a fitted effect of over 50% in size
Summary of the method: as §3

[9] = A CellTox Green Cytotoxicity Assay to monitor cytotoxicity in HepG2 cells - 8 hour (AID 1224890); also: nearly all actives have a fitted effect of over 45% in size
Summary of the method: as §2

[10] = qHTS assay to identify small molecule antagonists of the estrogen receptor alpha (ER-alpha) signaling pathway using the BG1 cell line in the presence of 0.1 nM 17-beta-estradiol - cell viability counter screen (AID 1259241); also: nearly all actives have a fitted effect of over 40% in size
Summary of the method: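 Cells were plated and left 24 hr, compounds in DMSO were pinned in, 17beta-estradiol was added to 0.1 nM final, and after 22 hr CellTiter-Fluor reagent was added for 30 min before fluorescence was read.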

[11] = qHTS assay to identify small molecule antagonists of the androgen receptor (AR) signaling pathway using the MDA cell line in the presence of 0.5 nM R1881 - cell viability counter screen (AID 1259242); also: nearly all actives have a fitted effect of over 45% in size
Summary of the method: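 Human breast carcinoma MDA-kb2 cells, cultured without CO2, receive compounds alongside 0.5 nM (final) R1881 agonist. After 16 hr at 37C, viability is taken as live-cell protease signal.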

[12] = target: Androgen receptor (Homo sapiens) (UniProt P10275); assay: qHTS assay to identify small molecule antagonists of the androgen receptor (AR) signaling pathway using the MDA cell line in the presence of 0.5 nM R1881 (AID 1259243); also: nearly all actives have a fitted effect of over 50% in size
Summary of the method: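 Cells: MDA-kb2 (MMTV-luc). Stimulus: 0.5 nM R1881. Time: 16 hr, 37C, no CO2. Detection: ONE-Glo luminescence after 30 min at RT.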

[13] = target: Estrogen receptor (Homo sapiens) (UniProt P03372); assay: qHTS assay to identify small molecule antagonists of the estrogen receptor alpha (ER-alpha) signaling pathway using the BG1 cell line in the presence of 0.1 nM 17-beta-estradiol (AID 1259244); also: nearly all actives have a fitted effect of over 50% in size
Summary of the method: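 Seeding of stripped-serum-adapted VM7Luc4E2 cells, 24 h attachment, compound transfer, then 0.1 nM final 17beta-estradiol; after 22 h incubation, ONE-Glo reagent and luminescence reading.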

[14] = qHTS assay to identify small molecule phospholipidosis (PLD) inducers (AID 1259344; active = well fitted curve in the direction sought with a large enough effect; an effect the other way counts as inactive or inconclusive)
Summary of the method: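 After 4 h attachment on collagen I, HepG2 cells were dosed with compound alongside LipidTOX Red, kept 24 h at 37 C, fixed, and imaged for lamellar phospholipid pits.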

[15] = qHTS assay to identify small molecule HDAC inhibitors (AID 1259364);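 also: wild-type HCT-116 cells with endogenous class I/II HDAC activity; top concentration of the series differs between compounds; nearly all actives have a fitted effect of over 45% in size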
Summary of the method: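 After a 2 hr compound incubation (37C, 5% CO2), HCT-116 cells seeded at 1,500/well the day before received HDAC-Glo reagent; signal read as luminescence after 30 min at room temperature.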

[16] = qHTS assay to identify small molecule HDAC inhibitors - cell viability counter screen (AID 1259365)
Summary of the method: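 Counter screen in wild-type HCT-116 cells: compounds dissolved in DMSO are pin-transferred onto overnight-plated cells and left 2hr at 37C. ATP-based CellTiter-Glo luminescence then measures viable cells.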

[17] = qHTS assay to identify small molecule agonists of the sonic hedgehog signaling (Shh) pathway - cell viability counter screen (AID 1259366); also: nearly all actives have a fitted effect of over 50% in size; also: potency is read from the fitted curve at half-maximal effect
Summary of the method: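 Cells are plated at 2,000 per well and left 4hr at 37C, 5% CO2 before compound addition. After 23hr of treatment, CellTiter-Fluor reagent is added for 1hr at 37C and fluorescence is measured.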

[18] = qHTS assay to identify small molecule antagonists of the sonic hedgehog signaling (Shh) pathway - cell viability counter screen (AID 1259367); also: nearly all actives have a fitted effect of over 55% in size; also: potency is read from the fitted curve at half-maximal effect
Summary of the method: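 Conditioned medium drove Shh signaling in 3T3 Gli1-Luc cells exposed to compounds at 37C and 5% CO2. Viability was determined from CellTiter-Fluor fluorescence, with reagent incubated 1 hr after 23 hr of treatment.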

[19] = A CellTox Green Cytotoxicity Assay to monitor cytotoxicity in HepG2 cells - 0 hour (AID 1224882); also: nearly all actives have a fitted effect of over 35% in size
Summary of the method: as §2

[20] = qHTS assay to identify small molecule agonists of the sonic hedgehog signaling (Shh) pathway (AID 1259368; calls by dose curve;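 also: NIH/3T3-derived 3T3Gli1-Luc cells carrying a stable Gli1-driven firefly luciferase reporter; series mostly up to about 92 µM; nearly all actives have a fitted effect of over 15% in size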)
Summary of the method: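 Stable NIH/3T3 Gli1-Luc reporter clone; 24 hr cpd exposure after a 4 hr settling period; luminescence endpoint.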
% is scaled to controls: 0 for no effect and ±100 for the full control effect.

Chain of Androgen receptor (Homo sapiens) (P10275 whole entry, looked up): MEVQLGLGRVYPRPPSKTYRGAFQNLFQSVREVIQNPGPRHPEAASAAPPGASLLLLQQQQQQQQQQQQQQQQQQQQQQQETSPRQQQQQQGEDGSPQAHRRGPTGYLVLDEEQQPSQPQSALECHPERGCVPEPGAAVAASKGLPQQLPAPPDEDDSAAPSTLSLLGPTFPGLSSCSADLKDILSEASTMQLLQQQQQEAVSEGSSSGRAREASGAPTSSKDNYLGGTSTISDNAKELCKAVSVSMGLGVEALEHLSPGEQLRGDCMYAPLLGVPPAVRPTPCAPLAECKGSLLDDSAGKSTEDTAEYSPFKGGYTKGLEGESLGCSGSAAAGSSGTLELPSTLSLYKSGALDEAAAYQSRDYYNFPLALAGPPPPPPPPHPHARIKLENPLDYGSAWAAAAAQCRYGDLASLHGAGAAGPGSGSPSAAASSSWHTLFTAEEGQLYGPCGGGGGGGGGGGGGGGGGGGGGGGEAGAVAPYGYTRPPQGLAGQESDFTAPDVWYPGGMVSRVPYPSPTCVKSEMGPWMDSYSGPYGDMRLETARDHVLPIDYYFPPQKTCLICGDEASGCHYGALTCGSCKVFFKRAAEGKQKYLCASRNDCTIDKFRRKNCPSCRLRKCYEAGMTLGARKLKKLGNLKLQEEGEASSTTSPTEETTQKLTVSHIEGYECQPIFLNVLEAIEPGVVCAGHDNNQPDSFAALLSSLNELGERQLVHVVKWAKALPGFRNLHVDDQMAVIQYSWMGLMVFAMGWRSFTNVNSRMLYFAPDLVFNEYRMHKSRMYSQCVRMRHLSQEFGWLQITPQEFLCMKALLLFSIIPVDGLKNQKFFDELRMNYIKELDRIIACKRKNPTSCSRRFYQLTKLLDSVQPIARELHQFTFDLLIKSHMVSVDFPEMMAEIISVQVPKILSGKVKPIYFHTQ
Chain of Estrogen receptor (Homo sapiens) (P03372 whole entry, looked up): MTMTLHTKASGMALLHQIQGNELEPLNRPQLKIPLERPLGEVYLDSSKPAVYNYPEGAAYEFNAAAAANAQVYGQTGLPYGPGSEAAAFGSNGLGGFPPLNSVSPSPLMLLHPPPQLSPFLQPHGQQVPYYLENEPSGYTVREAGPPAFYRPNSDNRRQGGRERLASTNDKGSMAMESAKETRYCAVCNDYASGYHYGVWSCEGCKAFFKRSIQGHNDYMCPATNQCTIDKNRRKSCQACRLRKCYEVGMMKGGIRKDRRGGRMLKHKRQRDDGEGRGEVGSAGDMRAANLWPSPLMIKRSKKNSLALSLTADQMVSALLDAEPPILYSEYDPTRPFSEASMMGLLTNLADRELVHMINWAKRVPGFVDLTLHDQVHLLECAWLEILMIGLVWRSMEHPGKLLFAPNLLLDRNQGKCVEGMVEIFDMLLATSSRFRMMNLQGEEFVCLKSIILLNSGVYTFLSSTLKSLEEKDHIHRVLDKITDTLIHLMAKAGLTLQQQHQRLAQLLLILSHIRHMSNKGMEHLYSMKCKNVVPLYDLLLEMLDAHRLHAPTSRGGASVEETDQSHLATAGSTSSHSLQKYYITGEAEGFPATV

CCC1(C2=NCCN2)Cc2ccccc2O1 (stereo not drawn)
inactive: Potency [1] | Potency [2] | Potency [3] | Potency [4] | Potency [5] | Potency [6] | Potency [7] | outcome [8] | Potency [9] | Potency [10] | Potency [11] | Potency [12] | Potency [13] | outcome [14] | Potency [15] | Potency [16] | Potency [17] | Potency [18]

O=CC=O
inactive: Potency [1] | Potency [19] | Potency [2] | Potency [4] | Potency [5] | Potency [7] | outcome [8] | Potency [9] | Potency [10] | Potency [11] | Potency [12] | Potency [13] | outcome [14] | Potency [15] | Potency [16] | Potency [17] | Potency [20]

CCN(C(C)=O)c1cccc(-c2ccnc3c(C#N)cnn23)c1
inactive: Potency [1] | Potency [2] | Potency [3] | Potency [4] | Potency [5] | Potency [6] | Potency [7] | outcome [8] | Potency [9] | Potency [10] | Potency [11] | Potency [13] | outcome [14] | Potency [15] | Potency [16] | Potency [17] | Potency [20]

C=CCc1ccc(OC(=O)Cc2ccccc2)c(OC)c1
inactive: Potency [1] | Potency [19] | Potency [3] | Potency [4] | Potency [7] | outcome [8] | Potency [9] | Potency [10] | Potency [11] | Potency [15] | Potency [16] | Potency [17] | Potency [20]

CCCCCCCCCCCCN=C(N)N
inactive: cytotoxicity increase [1] 11.7% [at 2.72 µM] | cytotoxicity [19] -4.6% [at 2.72 µM] | cytotoxicity increase [2] -4.96% [at 2.72 µM] | cytotoxicity increase [3] 4.34% [at 2.72 µM] | activity change, negative = cytotoxic [4] -5.38% [at 2.72 µM] | activity change [7] 7.85% [at 2.72 µM, active compounds read high] | activity change, negative = cytotoxicity [8] 5.28% [at 2.72 µM] | cytotoxicity increase [9] -0.515% [at 2.72 µM] | activity change, negative = cytotoxicity [10] 2.27% [at 3.27 µM] | viability change, negative = cytotoxic [11] -1.29% [at 3.26 µM] | activity change, negative = inhibition [15] 5.66% [at 3.27 µM] | activity change, negative = cytotoxicity [16] -3.51% [at 3.27 µM] | viability change, negative = cytotoxic [17] 23.3% [at 3.27 µM] | viability change, negative = cytotoxic [18] 1.35% [at 3.27 µM] | activity change [20] 0.488% [at 3.27 µM, active compounds read high]

C=CCc1ccccc1O
inactive: Potency [1] | Potency [2] | Potency [3] | Potency [4] | Potency [5] | Potency [6] | Potency [7] | outcome [8] | Potency [9] | Potency [10] | Potency [11] | Potency [13] | Potency [15] | Potency [16] | Potency [17] | Potency [18]

CN1CC[C@]23c4c5ccc(O)c4O[C@H]2[C@@H](O)C=C[C@H]3[C@H]1C5
inactive: Potency [1] | Potency [2] | Potency [3] | Potency [4] | Potency [5] | Potency [6] | Potency [7] | outcome [8] | Potency [9] | Potency [10] | Potency [11] | Potency [12] | outcome [14] | Potency [15] | Potency [16] | Potency [18] | Potency [20]

Nc1ccccc1C(=O)OCC(O)CO (stereo not drawn)
inactive: Potency [1] | Potency [2] | Potency [3] | Potency [4] | Potency [5] | Potency [6] | Potency [7] | outcome [8] | Potency [9] | Potency [10] | Potency [11] | Potency [12] | Potency [13] | Potency [15] | Potency [16] | Potency [17] | Potency [18] | Potency [20]

CC(C)(C)N(NC(=O)c1ccc(Cl)cc1)C(=O)c1ccccc1
active: Potency [17] 2.71 µM | Potency [18] 3.83 µM
inactive: Potency [1] | Potency [19] | Potency [2] | Potency [3] | Potency [4] | Potency [6] | Potency [7] | outcome [8] | Potency [9] | Potency [11] | Potency [12] | Potency [13] | Potency [15] | Potency [16] | Potency [20]

CC(C)CCCCCCCOC(=O)c1ccccc1C(=O)OCCCCCCCC(C)C
inactive: Potency [1] | Potency [19] | Potency [2] | Potency [3] | Potency [4] | Potency [5] | Potency [7] | outcome [8] | Potency [9] | Potency [10] | Potency [11] | Potency [16] | Potency [17] | Potency [20]

COc1cc(C[C@@H](C)N)c(OC)cc1Br
inactive: Potency [1] | Potency [19] | Potency [3] | Potency [4] | Potency [5] | Potency [6] | Potency [7] | Potency [9] | Potency [10] | Potency [11] | Potency [13] | outcome [14] | Potency [15] | Potency [16] | Potency [20]

CC(C)[C@@H](C(=O)O[C@@H](C#N)c1cccc(Oc2ccccc2)c1)c1ccc(Cl)cc1
inactive: Potency [1] | Potency [19] | Potency [2] | Potency [3] | Potency [4] | Potency [7] | outcome [8] | Potency [9] | Potency [10] | Potency [11] | Potency [15] | Potency [16] | Potency [17] | Potency [18] | Potency [20]

CCCN(CCC)C(=O)Cc1c(-c2ccc(Cl)cc2)nc2ccc(Cl)cn12
active: Potency [5] 5.35 µM | Potency [6] 5.35 µM
inactive: Potency [1] | Potency [19] | Potency [3] | Potency [4] | Potency [7] | outcome [8] | Potency [9] | Potency [10] | Potency [11] | Potency [13] | outcome [14] | Potency [15] | Potency [16] | Potency [20]

Cc1nc2ccccc2c(=O)n1-c1ccccc1Cl
inactive: Potency [1] | Potency [19] | Potency [2] | Potency [3] | Potency [7] | Potency [9] | Potency [11] | Potency [13] | outcome [14] | Potency [15] | Potency [16] | Potency [20]
active: Potency [5] 21.4 µM | Potency [17] 10.6 µM | Potency [18] 2.38 µM

Nc1c(Br)cc(Br)c2c1C(=O)c1ccccc1C2=O
inactive: cytotoxicity increase [1] -1.22% [at 15.8 µM] | cytotoxicity [19] -4.24% [at 15.8 µM] | cytotoxicity increase [2] -5.33% [at 15.8 µM] | cytotoxicity increase [3] -10.2% [at 15.8 µM] | activity change, negative = cytotoxic [4] -7.09% [at 15.8 µM] | activity change [7] -11% [at 15.8 µM, active compounds read high] | activity change, negative = cytotoxicity [8] -16.3% [at 15.8 µM] | cytotoxicity increase [9] -5.92% [at 15.8 µM] | activity change, negative = cytotoxicity [10] -0.0291% [at 19 µM] | viability change, negative = cytotoxic [11] 2.34% [at 19 µM] | activity, negative = inhibition [12] -15.1% [at 19 µM] | activity change, negative = inhibition [13] 16.5% [at 19 µM] | activity change, negative = inhibition [15] -14.9% [at 19 µM] | activity change, negative = cytotoxicity [16] -8.35% [at 19 µM] | viability change, negative = cytotoxic [18] -3.04% [at 19 µM]
